This is an account of results in PubChem BioAssay AID463218 (Sanford-Burnham Center for Chemical Genomics, 2010).

Among all 4,400 compounds or so, about 3,700 (84%) were called active.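 How the source made its calls: active means inhibition above about 39% in either of two replicate wells at 20 µM (limit read from the data); inactive means the rest.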 So high a share suggests a set chosen from earlier hits. The list is a sample of the results.

This test can be described thus: tim23-1 mutant yeast growth inhibitors, confirmation, luminescence, single concentration (AID 463218).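 Further: temperature-sensitive tim23-1 mutant grown at 25 °C; 0% = DMSO wells with yeast and 100% = medium wells without yeast.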 The conditions noted are these: S. cerevisiae tim23-1 growth, BacTiter-Glo luminescence, 24 h; at 20 µM; hits give high values.
As for `Cc1ccc(-c2nc3ccccc3c(=O)n2-c2ccc(Br)cn2)cc1`, the inhibition was 53.6% (active). As for `Cc1cc2ccccn2c1C(C[N+](=O)[O-])c1c(F)cccc1Cl` (stereo not drawn), the figure is 58.5% (active); as for `COc1cccc(N2C(=O)NC(=O)/C(=C\c3ccc([N+](=O)[O-])s3)C2=O)c1`, 78.3% (active).

One may read the inhibition as the percentage by which the read-out fell short of the control.
